# Data taken from PubChem BioAssay (EPA / NIEHS).
# Results filed as inconclusive are left out. Calls of active or inactive are those of the source. How the source made its calls: active means hit-call score of the fitted dose curve at least 0.9, where 1 is the maximum; inconclusive means response in the unintended direction; inactive means score below 0.9.
# Target: human Vitamin D Receptor (VDR), VDR (gene 7421) (UniProt P11473)
# Test: ATG_VDR_TRANS: Attagene TRANS-FACTORIAL HepG2 Assay for human Vitamin D Receptor (VDR) (AID 2283022)
# Procedure, shortened: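 HepG2 cells were transiently transfected with multiple GAL4-UAS reporter units, so signal reflects exogenous chimeric receptor-Gal4 activity. After 24 h compound exposure, reporter mRNA was measured by RT-PCR, fluorescent labelling and capillary electrophoresis, fitted for gain of signal versus DMSO.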
# Sequence of human Vitamin D Receptor (VDR), VDR (gene 7421) (P11473 whole entry, looked up): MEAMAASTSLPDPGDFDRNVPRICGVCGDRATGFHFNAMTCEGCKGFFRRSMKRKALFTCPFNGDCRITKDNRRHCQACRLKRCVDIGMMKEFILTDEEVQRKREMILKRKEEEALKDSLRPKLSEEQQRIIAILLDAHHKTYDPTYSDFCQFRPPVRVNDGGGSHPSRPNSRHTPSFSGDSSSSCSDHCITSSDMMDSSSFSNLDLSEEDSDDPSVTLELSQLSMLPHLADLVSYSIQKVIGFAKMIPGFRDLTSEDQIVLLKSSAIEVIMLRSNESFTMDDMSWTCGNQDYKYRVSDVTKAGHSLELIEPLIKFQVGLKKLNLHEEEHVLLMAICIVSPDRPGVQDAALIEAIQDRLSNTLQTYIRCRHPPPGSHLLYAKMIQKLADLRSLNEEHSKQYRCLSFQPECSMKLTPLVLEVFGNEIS
row,SMILES,outcome
1,C=CC[N+](C)(C)CC=C,inactive
2,COC(=O)OC,inactive
3,CCC(C)(O)CCC=C(C)C (stereo not drawn),inactive
4,CC(O)C(C)O (stereo not drawn),inactive
5,O=Cc1ccc(F)cc1,inactive
6,CC(C)C[C@H]1C(=O)N2CCC[C@H]2[C@]2(O)O[C@](NC(=O)[C@@H]3C=C4c5cccc6[nH]c(Br)c(c56)C[C@H]4N(C)C3)(C(C)C)C(=O)N12,inactive
7,CC(C)(C)c1n[nH]c(=S)n(N)c1=O,inactive
8,CC(C)C1CCC(O)CC1 (stereo not drawn),inactive
9,CC(CCO)CCCC(C)(C)O (stereo not drawn),inactive
10,COc1cc2ncnc(Nc3cccc(Cl)c3)c2cc1OC,inactive
11,COC(=O)Cc1cccc2ccccc12,inactive
12,O=C1CCc2ccccc2O1,inactive
13,CC1(C)OC[C@@H]2O[C@@]3(C(=O)O)OC(C)(C)O[C@H]3[C@@H]2O1,inactive
14,O=S(=O)(O)c1cccc2c(S(=O)(=O)O)cccc12,inactive
15,COC(C(=O)O)c1ccccc1 (stereo not drawn),inactive
16,CC(=O)C=CC1=C(C)CCCC1(C)C,inactive
17,CN1[C@@H]2CC(OC(=O)[C@H](CO)c3ccccc3)C[C@H]1[C@@H]1O[C@@H]12 (stereo partly drawn),inactive
18,CC(=O)c1c(C)cc(C(C)(C)C)cc1C,inactive
19,CCCC(=O)OCCC(C)CCC=C(C)C (stereo not drawn),inactive
20,CCCc1c(OCCCOc2ccc(OCC(=O)O)cc2)ccc(C(C)=O)c1O,inactive
21,CC1=CC(=O)NS(=O)(=O)O1,inactive
22,c1ccc(CCCc2ccccn2)cc1,inactive

row,SMILES,outcome
1,C=CC(=O)OCC(O)COc1ccccc1 (stereo not drawn),inactive
2,O=[N+]([O-])c1ccc(Nc2ccc(Nc3ccccc3)c(S(=O)(=O)O)c2)c([N+](=O)[O-])c1,inactive
3,O=C1c2ccccc2C(=O)N1SC1CCCCC1,inactive
4,COc1ccc(NC(=O)CC(C)=O)cc1,inactive
5,CC1=CCC(O)(C(C)C)CC1 (stereo not drawn),inactive
6,CC(C)=CCCC(C)=CCCC(C)=CCO,inactive
7,CC(=O)OCC=Cc1ccccc1,inactive
8,Cc1ncc([N+](=O)[O-])n1C,inactive
9,CCCCCCOC(=O)CCCCC,inactive
10,O=C(Oc1ccccc1)c1ccc(O)cc1,inactive
11,O=C(O)CCCCC1CCSS1 (stereo not drawn),inactive
12,CCCCOCCOCCOCCOCCO,inactive
13,O=c1[nH]nnc2ccccc12,inactive
14,CCCCc1ccc(N)cc1,inactive
15,CC1(C)CCC(C)(C)c2cc(C(=O)Nc3ccc(C(=O)O)cc3)ccc21,inactive
16,CC(C)CCCCCCCOC(=O)c1ccc(C(=O)OCCCCCCCC(C)C)c(C(=O)OCCCCCCCC(C)C)c1,inactive
17,C=CCOc1nc(OCC=C)nc(OCC=C)n1,inactive
18,CCOC(=O)c1ccccc1OC,inactive
19,CN(C)c1ccc(O)c2c1C[C@H]1C[C@H]3[C@H](N(C)C)C(=O)C(C(N)=O)=C(O)[C@@]3(O)C(=O)C1=C2O,inactive
20,COc1cc(C(C)(C)C)c(O)c(C(C)(C)C)c1,inactive
21,CC1=CCC2C(C1)C2(C)C (stereo not drawn),inactive
